Where “and” joins values, the source holds several entries; their conditions need not be identical. Equal entries are not always repeated. Compounds without any hit were thinned out: in the full panel of roughly 83,000, 20% have a hit.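 In brief: 96-well plates, 48 h treatment, single concentration, percent growth endpoint.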 Calls of active or inactive are those of the source. The calls were made as follows: active = growth percent below 10; inactive = the rest.
How the values were obtained:
Assay in all cases: NCI-60 one-dose screen, 48 h (100 = growth as untreated, 0 = no growth, -100 = all killed)
Details in all cases: 10 µM unless noted
[1] = tested on: SR leukemia
[2] = tested on: RPMI-8226 leukemia
[3] = tested on: OVCAR-8 ovarian
[4] = tested on: OVCAR-5 ovarian
[5] = tested on: OVCAR-4 ovarian
[6] = tested on: SK-OV-3 ovarian
[7] = tested on: IGROV1 ovarian
[8] = tested on: OVCAR-3 ovarian
[9] = tested on: HS 578T breast
[10] = tested on: NCI/ADR-RES ovarian

Measured: growth

C=C1C(=O)O[C@H]2[C@H]1CC/C(COC(=O)NC1CCC(O)CC1)=C\CC[C@@]1(C)O[C@@H]21 (stereo not given in full)
inactive: [1] 27.3% and 23.4% | [2] 61.4% and 54.9% | [3] 77.1% and 79.6% | [4] 83.9% and 83.6% | [5] 77.8% and 76% | [6] 103% and 104% | [7] 97.4% and 78.2% | [8] 44.5% and 46.5% | [9] 92% and 87.6% | [10] 99.8% and 100%

CNC(=O)c1cccc(-c2ccc3c(N4CCOC[C@@H]4C)nc(N4CCOC[C@@H]4C)nc3n2)c1
4.95% (active) and 11.5% (inactive): [8]
active: [1] 9.14% and 1.3% | [2] 3.4% and 4.33% | [3] -4.37% and -7.81% | [4] 8.26% and -3.61% | [5] -17.7% and -18.2% | [6] -23% and -36.9% | [7] -16.6% and -36.1% | [9] -31.1% | [10] 1.66% and -15.6%

N#C/C(=C1C=C/C(=N/O)C(Br)=C/1)c1ccccc1
inactive: [4] 52.2% | [5] 42.1% | [6] 29.1% | [9] 42.6%
active: [1] 7.83% | [2] 6.28% | [3] 1.66% | [7] 4.78% | [8] -3.84% | [10] 9.55%

CCCCCCCCCCCCOc1ccccc1C=O
inactive: [1] 84.9% | [2] 96.4% | [3] 94.6% | [4] 101% | [5] 86.5% | [6] 95.7% | [7] 112% | [8] 108% | [9] 97% | [10] 102%

CC(=O)NC(Cc1ccccc1)C(=O)Oc1ccc2ccccc2c1 (stereo not given)
inactive: [1] 113% | [2] 90.2% | [3] 103% and 105% | [4] 108% and 93% | [5] 101% and 97.6% | [6] 91.5% | [7] 135% and 111% | [8] 122% and 100% | [9] 98.8% and 107% | [10] 98.4% and 105%

CN(Cc1ccccc1)Cc1ccccc1
inactive: [1] 105% | [2] 110% | [3] 117% | [4] 103% | [5] 113% | [6] 113% | [7] 99.4% | [8] 106% | [9] 108% | [10] 102%

CCN(CC)C(=O)c1cccnc1
inactive: [1] 90.5% | [2] 105% | [3] 98.8% | [4] 99.4% | [5] 112% | [6] 109% | [7] 130% | [8] 109% | [9] 108% | [10] 111%

NC(=O)C1CC2C=CC1C2 (stereo not given)
inactive: [1] 112% and 105% | [2] 144% and 87.5% | [3] 97% and 95.1% | [4] 89.8% and 95.3% | [5] 107% and 120% | [6] 111% and 121% | [7] 70.1% and 87.3% | [8] 93.2% and 106% | [9] 110% and 94.3% | [10] 108% and 102%

N/C(=N\N=C\c1ccc2c(c1)OCO2)N/N=C\c1ccc2c(c1)OCO2
active: [1] -8.73%
inactive: [2] 98.5% and 67.3% | [3] 102% and 95% | [4] 122% and 96.9% | [5] 93.8% | [6] 118% and 111% | [7] 112% and 96.8% | [8] 126% and 101% | [9] 115% and 92.5% | [10] 101% and 82.6%

Cc1cccc(/C=C\C(=O)c2ccc(Cl)cc2)c1
inactive: [2] 26.1% | [3] 101% and 100% | [4] 93.5% and 98.5% | [5] 89.1% and 103% | [6] 108% and 104% | [7] 101% and 92.7% | [8] 96.6% and 101% | [9] 112% and 102% | [10] 101% and 99.2%
36% (inactive) and 3.37% (active): [1]

CC(=O)Nc1cc(S(=O)(=O)O)cc2cc(S(=O)(=O)O)c(N=Nc3ccccc3)c(O)c12
inactive: [1] 98.8% and 92.1% | [2] 104% and 96.3% | [3] 109% and 99.5% | [4] 122% and 113% | [5] 109% | [6] 128% and 104% | [7] 117% and 101% | [8] 121% and 109% | [9] 92.9% and 103% | [10] 107% and 105%

COc1ccccc1NC(=O)OCC#CCOC(=O)Nc1ccccc1OC
inactive: [1] 88% and 61.5% | [2] 90.2% and 72.3% | [3] 106% and 97.6% | [4] 98.9% and 98.3% | [5] 99.2% and 94% | [6] 104% and 94.8% | [7] 108% and 83.5% | [8] 127% and 86.4% | [9] 99.7% and 76.3% | [10] 98.7% and 92.7%

O=C=NC(c1ccccc1)(c1ccccc1)c1ccccc1
inactive: [1] 96.2% | [2] 119% | [3] 97.4% | [4] 99.1% | [5] 115% | [6] 89.1% | [7] 105% | [8] 116% | [9] 111% | [10] 109%

COc1ccc(NC(=S)Nc2ccccn2)cc1
inactive: [1] 90.5% | [2] 93% | [3] 96.5% | [4] 97.7% | [5] 110% | [6] 98% | [7] 106% | [8] 97% | [9] 101% | [10] 99.8%

CC(C)(C)c1ccc(O)c(CNC2CCCCC2)c1
inactive: [1] 80% and 83.5% | [2] 82% and 74.9% | [3] 101% and 88.9% | [4] 106% and 93% | [5] 82.8% | [6] 108% and 97.8% | [7] 97.7% and 92% | [8] 111% and 92.8% | [9] 89.2% and 89.9% | [10] 98.5%

Cn1cnc([N+](=O)[O-])c1Sc1ncnc2nc[nH]c12
inactive: [1] 44.9% | [2] 34.1% and 36.5% | [3] 50% and 75.4% | [4] 61.8% and 71.6% | [5] 39.7% and 53.2% | [6] 16.9% | [7] 74.5% and 83.4% | [8] 50.8% and 39.5% | [9] 79.6% and 69.1% | [10] 67.2% and 57.4%
